According to PubChem BioAssay (NCATS):
Results filed as inconclusive are left out. Activity calls are given as the source filed them. Calls follow the shape of the dose curve; as a rule, active = well fitted curve in the direction sought with a large enough effect; inconclusive = small, poorly fitted or top-dose-only effect, or another doubt; inactive = no such curve, though single readings can be large; an effect the other way counts as inactive or inconclusive.

How the values were obtained:
[1] = qHTS of pediatric cancer cell lines to identify multiple opportunities for drug repurposing: Primary screen for NB1643 cells (AID 1347099);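 also: plate controls were DMSO neutral control for no effect and bortezomib positive control for full effect; nearly all actives have a fitted effect of over 50% in size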
In short: (§1)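 Cells seeded at 500-1,000 cells/well in growth media, rested 5 hours at 37 degrees C, 5% CO2, then dosed; MIPE compounds at 11-point (from 0.78 nM) and NPC at 8-point (from 0.59 nM) final concentrations. Viability by CellTiter-Glo luminescence after 48 hours.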

[2] = qHTS of pediatric cancer cell lines to identify multiple opportunities for drug repurposing: Primary screen for LAN-5 cells (AID 1347100);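 also: plate controls were DMSO neutral control for no effect and bortezomib positive control for full effect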
In short: (§2)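 Cells (500-1,000/well) rested 5 h, then received compounds for 48 h; metabolically active cells were measured by CellTiter-Glo luminescence. Final concentrations spanned up to 46 µM (MIPE, 11-point) or 0.59 nM-46 µM (NPC, 8-point) in primary screens, 11-point in follow-ups.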

[3] = qHTS of pediatric cancer cell lines to identify multiple opportunities for drug repurposing: Primary screen for BT-12 cells (AID 1347101);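 also: plate controls were DMSO for no effect and bortezomib positive control for full effect; nearly all actives have a fitted effect of over 25% in size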
In short: as §2

[4] = qHTS of pediatric cancer cell lines to identify multiple opportunities for drug repurposing: Primary screen for Rh18 cells (AID 1347102); also: % is scaled to controls: 0 for no effect and ±100 for the full control effect; nearly all actives have a fitted effect of over 65% in size
In short: as §2

[5] = qHTS of pediatric cancer cell lines to identify multiple opportunities for drug repurposing: Primary screen for OHS-50 cells (AID 1347103);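 also: plate controls were DMSO neutral control for no effect and bortezomib positive control for full effect; nearly all actives have a fitted effect of over 40% in size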
In short: as §2

[6] = qHTS of pediatric cancer cell lines to identify multiple opportunities for drug repurposing: Primary screen for RD cells (AID 1347104);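 also: plate controls were DMSO for no effect and bortezomib for full effect; nearly all actives have a fitted effect of over 55% in size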
In short: as §1

[7] = qHTS of pediatric cancer cell lines to identify multiple opportunities for drug repurposing: Primary screen for MG 63 (6-TG R) cells (AID 1347105); also: % is scaled to controls: 0 for no effect and ±100 for the full control effect; nearly all actives have a fitted effect of over 50% in size
In short: as §1

[8] = qHTS of pediatric cancer cell lines to identify multiple opportunities for drug repurposing: Primary screen for control Hh wild type fibroblast cells (AID 1347106);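 also: series mostly up to about 46 µM; % is scaled to controls: 0 for no effect and ±100 for the full control effect; a drop in luminescence marks cytotoxicity and a rise apparent proliferation; nearly all actives have a fitted effect of over 55% in size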
In short: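 Viability after 48 h compound treatment at 37C, 500-1,000 cells/well, read as ATP luminescence with CellTiter-Glo. Primary screens used 11-point (MIPE, 0.78 nM-46 µM) or 8-point (NPC, 0.59 nM-46 µM) final concentrations; follow-up screens used 11-point dilutions.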

[9] = qHTS of pediatric cancer cell lines to identify multiple opportunities for drug repurposing: Primary screen for Rh30 cells (AID 1347107); also: series mostly up to about 46 µM; % is scaled to controls: 0 for no effect and ±100 for the full control effect; nearly all actives have a fitted effect of over 75% in size
In short: as §2

[10] = qHTS of pediatric cancer cell lines to identify multiple opportunities for drug repurposing: Primary screen for Rh41 cells (AID 1347108);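 also: series mostly up to about 46 µM; luminescence drop marks cytotoxic hits; nearly all actives have a fitted effect of over 70% in size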
In short: as §1

O=C(O)/C=C/c1ccc(Cn2ccnc2)cc1
inactive: Potency [1] | outcome [2] | outcome [3] | outcome [4] | outcome [5] | outcome [6] | outcome [7] | outcome [8] | outcome [9] | outcome [10]

CC[C@]12CCCN3CCc4c(n(c5ccccc45)[C@@](O)(C(=O)OC)C1)[C@@H]32
inactive: Potency [1] | outcome [2] | outcome [3] | outcome [4] | outcome [5] | outcome [6] | outcome [7] | outcome [8] | outcome [9] | outcome [10]

NNc1nnc(NN)c2ccccc12
inactive: Potency [1] | outcome [2] | outcome [3] | outcome [4] | outcome [5] | outcome [6] | outcome [7] | outcome [8] | outcome [9] | outcome [10]

CC(=O)[C@@]1(O)CC[C@H]2[C@@H]3C[C@H](C)C4=CC(=O)C=C[C@]4(C)[C@@]3(F)[C@@H](O)C[C@@]21C
inactive: Potency [1] | outcome [2] | outcome [3] | outcome [4] | outcome [5] | outcome [6] | outcome [7] | outcome [8] | outcome [9] | outcome [10]

NC(=O)CC[C@@H](N)C(=O)O
inactive: Potency [1] | outcome [2] | outcome [3] | outcome [4] | outcome [5] | outcome [6] | outcome [7] | outcome [8] | outcome [9] | outcome [10]

N[C@@H](Cc1ccc(O)cc1)C(=O)O
inactive: activity change, negative = cytotoxic [1] 17.5% [at 9.22 µM] | activity change, negative = cytotoxic [2] 6.26% [at 9.22 µM] | activity change, negative = cytotoxic [3] 11.7% [at 11.5 µM] | activity change, negative = cytotoxic [4] 18.9% [at 9.22 µM] | activity change, negative = cytotoxic [5] 9.85% [at 11.5 µM] | activity change, negative = cytotoxic [6] 14.4% [at 9.22 µM] | activity change, negative = cytotoxic [7] -16.1% [at 9.22 µM] | activity change, negative = cytotoxic [8] 11.3% [at 9.22 µM] | activity change, negative = cytotoxic [9] 21.6% [at 9.22 µM] | activity change, negative = cytotoxic [10] 24.2% [at 9.22 µM]

O=C(NCCCN1CCOCC1)c1ccc(Cl)cc1
inactive: Potency [1] | outcome [2] | outcome [3] | outcome [4] | outcome [5] | outcome [6] | outcome [7] | outcome [8] | outcome [9] | outcome [10]

CC[N+](CC)(CC(=O)Nc1c(C)cccc1C)Cc1ccccc1
inactive: Potency [1] | outcome [2] | outcome [3] | outcome [4] | outcome [5] | outcome [6] | outcome [7] | outcome [8] | outcome [9] | outcome [10]

CCOc1ccc(C(=O)OCCN(CC)CC)cc1
inactive: Potency [1] | outcome [2] | outcome [3] | outcome [4] | outcome [6] | outcome [7] | outcome [8] | outcome [9] | outcome [10]

OC(CCN1CCCC1)(c1ccccc1)C1CCCCC1 (centres undefined)
inactive: Potency [1] | outcome [2] | outcome [3] | outcome [4] | outcome [7] | outcome [8] | outcome [9] | outcome [10]

OCCN1C[C@H](O)[C@@H](O)[C@H](O)[C@H]1CO
inactive: Potency [1] | outcome [2] | outcome [3] | outcome [4] | outcome [6] | outcome [7] | outcome [8] | outcome [9] | outcome [10]

CCc1nnc(NS(=O)(=O)c2ccc(N)cc2)s1
inactive: Potency [1] | outcome [2] | outcome [3] | outcome [4] | outcome [6] | outcome [7] | outcome [8] | outcome [9] | outcome [10]

O=c1[nH]c(=O)c2ccccc2o1
inactive: Potency [1] | outcome [2] | outcome [3] | outcome [4] | outcome [7] | outcome [8] | outcome [9] | outcome [10]

CCS(=O)(=O)CCn1c([N+](=O)[O-])cnc1C
inactive: Potency [1] | outcome [2] | outcome [3] | outcome [4] | outcome [6] | outcome [7] | outcome [8] | outcome [9] | outcome [10]

CN1C(=O)CC(c2ccccc2)C1=O (centres undefined)
inactive: Potency [1] | outcome [2] | outcome [3] | outcome [4] | outcome [6] | outcome [7] | outcome [8] | outcome [9] | outcome [10]

C[C@@H]1CCC[C@H](C)N1
inactive: Potency [1] | outcome [2] | outcome [3] | outcome [4] | outcome [6] | outcome [7] | outcome [8] | outcome [9] | outcome [10]

CC(=O)Oc1cccc(O)c1
inactive: Potency [1] | outcome [2] | outcome [3] | outcome [4] | outcome [6] | outcome [7] | outcome [8] | outcome [9] | outcome [10]

CC(=O)N[C@H]1[C@H]([C@H](O)[C@H](O)CO)OC(C(=O)O)=C[C@@H]1N=C(N)N
inactive: Potency [1] | outcome [2] | outcome [3] | outcome [4] | outcome [6] | outcome [7] | outcome [8] | outcome [9] | outcome [10]

O=C(O)Cc1cn(-c2ccccc2)nc1-c1ccc(Cl)cc1
inactive: Potency [1] | outcome [2] | outcome [3] | outcome [4] | outcome [6] | outcome [7] | outcome [8] | outcome [9] | outcome [10]

CN(C(=O)c1c(O)c2ccccc2n(C)c1=O)c1ccccc1
inactive: Potency [1] | outcome [2] | outcome [3] | outcome [4] | outcome [6] | outcome [7] | outcome [8] | outcome [9] | outcome [10]

CCOc1ccccc1O[C@H](c1ccccc1)[C@H]1CNCCO1
inactive: Potency [1] | outcome [2] | outcome [3] | outcome [4] | outcome [6] | outcome [7] | outcome [8] | outcome [9] | outcome [10]

CCCCOC(=O)c1ccc(N)cc1
inactive: Potency [1] | outcome [2] | outcome [3] | outcome [4] | outcome [7] | outcome [8] | outcome [9] | outcome [10]

O=C(O)CNC(=O)c1ccccc1I
inactive: Potency [1] | outcome [2] | outcome [3] | outcome [4] | outcome [6] | outcome [7] | outcome [8] | outcome [9] | outcome [10]

Cc1ccc2c(c1)c1c3n2CCNC3CCC1 (centres undefined)
inactive: Potency [1] | outcome [2] | outcome [3] | outcome [4] | outcome [6] | outcome [7] | outcome [8] | outcome [9] | outcome [10]

CCN(CC)CCOC(=O)C(c1ccccc1)c1ccccc1
inactive: Potency [1] | outcome [2] | outcome [3] | outcome [4] | outcome [7] | outcome [8] | outcome [9] | outcome [10]
